Assay results as given in PubChem BioAssay AID1159580 (chemical genetic matrix, 2015).
Hit rate of the full screen: of about 5,500 compounds, about 2,000 (36%) were called active. Roughly 18% stayed inconclusive and do not appear here. Rule as the data show it: active = normalized growth mostly below about 0.91 (no sharp cut-off); inconclusive = no clear call, values can overlap the other calls; inactive = mostly above about 0.92. The list shows a part of the results.

Test: chemical genetic growth profiling, strain panel (AID 1159580);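 also: tested at 20 µM; growth read once vehicle control cultures reached saturation at 30 °C; 1 = growth at the plate median or of vehicle wells; lower values mean less growth of the strain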
Details: growth OD

Measured: normalized growth

CC(=O)O[C@H]1CC[C@]2(C)C3CC[C@@]4(C)C(CC5O[C@@]6(CCC(C)CO6)[C@@H](C)C54)C3CC[C@H]2C1 (stereo partly drawn)
inactive: S. cerevisiae deletion strains, locus YAL013W, strain DEP1, hits give low values 0.995 | S. cerevisiae deletion strains, locus YBR021W, strain FUR4, hits give low values 1 | S. cerevisiae deletion strains, locus YBR229C, strain ROT2, hits give low values 0.986 | S. cerevisiae deletion strains, locus YCL029C, strain bik1, hits give low values 0.98 | S. cerevisiae deletion strains, locus YDL035C, strain GPR1, hits give low values 1.02 | S. cerevisiae deletion strains, locus YDL074C, strain BRE1, hits give low values 1.01 | S. cerevisiae deletion strains, locus YDL101C, strain DUN1, hits give low values 0.98 | S. cerevisiae deletion strains, locus YDL134C, strain PPH21, hits give low values 0.988 | S. cerevisiae deletion strains, locus YDL185W, strain tfp1, hits give low values 0.972 | S. cerevisiae deletion strains, locus YDL192W, strain arf1, hits give low values 0.987 | S. cerevisiae deletion strains, locus YDR101C, strain arx1, hits give low values 0.983 | S. cerevisiae deletion strains, locus YDR150W, strain NUM1, hits give low values 1 | S. cerevisiae deletion strains, locus YDR162C, strain NBP2, hits give low values 1.02 | S. cerevisiae deletion strains, locus YDR318W, strain mcm21, hits give low values 0.975 | S. cerevisiae deletion strains, locus YDR388W, hits give low values 0.973 | S. cerevisiae deletion strains, locus YDR502C, strain sam2, hits give low values 0.974 | S. cerevisiae deletion strains, locus YEL061C, strain CIN8, hits give low values 0.997 | S. cerevisiae deletion strains, locus YER110C, hits give low values 0.976 | S. cerevisiae deletion strains, locus YER155C, strain BEM2, hits give low values 0.984 | S. cerevisiae deletion strains, locus YER167W, strain BCK2, hits give low values 0.995 | S. cerevisiae deletion strains, locus YGL078C, strain dbp3, hits give low values 0.971 | S. cerevisiae deletion strains, locus YGL086W, strain mad1, hits give low values 0.988 | S. cerevisiae deletion strains, locus YGL248W, strain PDE1, hits give low values 0.984 | S. cerevisiae deletion strains, locus YGR135W, strain pre9, hits give low values 0.948 | S. cerevisiae deletion strains, locus YGR252W, strain gcn5, hits give low values 0.92 | S. cerevisiae deletion strains, locus YHR030C, strain SLT2, hits give low values 0.978 | S. cerevisiae deletion strains, locus YHR079C, strain IRE1 (second series), hits give low values 0.977 | S. cerevisiae deletion strains, locus YHR094C, strain hxt1, hits give low values 0.969 | S. cerevisiae deletion strains, locus YHR129C, strain ARP1, hits give low values 0.991 | S. cerevisiae deletion strains, locus YHR200W, strain rpn10, hits give low values 0.973 | S. cerevisiae deletion strains, locus YIL066C, strain RNR3, hits give low values 0.993 | S. cerevisiae deletion strains, locus YIL073C, strain SPO22, hits give low values 0.985 | S. cerevisiae deletion strains, locus YIL125W, strain kgd1, hits give low values 0.982 | S. cerevisiae deletion strains, locus YIR030C, strain dcg1, hits give low values 0.975 | S. cerevisiae deletion strains, locus YJL095W, strain BCK1, hits give low values 0.977 | S. cerevisiae deletion strains, locus YJL134W, strain LCB3, hits give low values 0.987 | S. cerevisiae deletion strains, locus YJL168C, strain set2, hits give low values 0.979 | S. cerevisiae deletion strains, locus YJL187C, strain SWE1 (second series), hits give low values 0.977 | S. cerevisiae deletion strains, locus YJR043C, strain POL32, hits give low values 1.02 | S. cerevisiae deletion strains, locus YJR075W, strain HOC1, hits give low values 0.983 | S. cerevisiae deletion strains, locus YKL009W, strain mrt4, hits give low values 1.04 | S. cerevisiae deletion strains, locus YKL068W, hits give low values 0.979 | S. cerevisiae deletion strains, locus YKL085W, strain MDH1 (second series), hits give low values 1.01 | S. cerevisiae deletion strains, locus YKL085W, strain MDH1, hits give low values 1.01 | S. cerevisiae deletion strains, locus YKL190W, strain CNB1, hits give low values 0.999 | S. cerevisiae deletion strains, locus YKR001C, strain vps1, hits give low values 0.971 | S. cerevisiae deletion strains, locus YLR039C, strain RIC1, hits give low values 1.07 | S. cerevisiae deletion strains, locus YLR058C, strain SHM2, hits give low values 0.989 | S. cerevisiae deletion strains, locus YLR102C, strain apc9, hits give low values 0.979 | S. cerevisiae deletion strains, locus YLR268W, strain sec22, hits give low values 0.987 | S. cerevisiae deletion strains, locus YLR330W, strain CHS5, hits give low values 0.986 | S. cerevisiae deletion strains, locus YLR371W, strain rom2, hits give low values 0.991 | S. cerevisiae deletion strains, locus YLR418C, strain cdc73, hits give low values 0.976 | S. cerevisiae deletion strains, locus YML016C, strain PPZ1, hits give low values 0.989 | S. cerevisiae deletion strains, locus YML032C, strain rad52, hits give low values 0.977 | S. cerevisiae deletion strains, locus YML124C, strain tub3, hits give low values 0.994 | S. cerevisiae deletion strains, locus YMR078C, strain ctf18, hits give low values 0.969 | S. cerevisiae deletion strains, locus YMR223W, strain ubp8, hits give low values 0.969 | S. cerevisiae deletion strains, locus YMR263W, strain SAP30, hits give low values 0.991 | S. cerevisiae deletion strains, locus YMR307W, strain GAS1, hits give low values 1.09 | S. cerevisiae deletion strains, locus YNL067W, strain RPL9B, hits give low values 0.983 | S. cerevisiae deletion strains, locus YNL153C, strain GIM3, hits give low values 0.977 | S. cerevisiae deletion strains, locus YNL233W, strain BNI4, hits give low values 1.01 | S. cerevisiae deletion strains, locus YNL250W, strain rad50, hits give low values 0.965 | S. cerevisiae deletion strains, locus YNL271C, strain bni1, hits give low values 0.982 | S. cerevisiae deletion strains, locus YNL298W, strain CLA4, hits give low values 0.971 | S. cerevisiae deletion strains, locus YNL307C, strain MCK1, hits give low values 0.982 | S. cerevisiae deletion strains, locus YNR052C, strain pop2, hits give low values 0.953 | S. cerevisiae deletion strains, locus YOL006C, strain TOP1, hits give low values 1.06 | S. cerevisiae deletion strains, locus YOL012C, strain htz1 1.12 | S. cerevisiae deletion strains, locus YOL147C, strain pex11, hits give low values 0.98 | S. cerevisiae deletion strains, locus YOR061W, strain CKA2, hits give low values 1 | S. cerevisiae deletion strains, locus YOR069W, strain VPS5, hits give low values 0.98 | S. cerevisiae deletion strains, locus YOR136W, strain idh2, hits give low values 0.968 | S. cerevisiae deletion strains, locus YOR144C, strain elg1, hits give low values 0.972 | S. cerevisiae deletion strains, locus YOR184W, strain ser1, hits give low values 1.02 | S. cerevisiae deletion strains, locus YOR316C, strain cot1, hits give low values 0.977 | S. cerevisiae deletion strains, locus YPR119W, strain clb2, hits give low values 0.968 | S. cerevisiae deletion strains, locus YPR141C, strain kar3, hits give low values 0.974 | S. cerevisiae deletion strains, locus YPR163C, strain tif3, hits give low values 0.977 | S. cerevisiae deletion strains, locus YPR167C, strain met16, hits give low values 0.979 | S. cerevisiae deletion strains, strain wtn01, hits give low values 1 | S. cerevisiae strains, strain wild type, hits give low values 1.02
